Test results taken from PubChem BioAssay (NCATS).
Inconclusive results are not listed. Where a call stands in place of a potency, no number is given. Values without a mark were called inactive. Calls of active or inactive are those of the source. Calls follow the shape of the dose curve; as a rule, active = well fitted curve in the direction sought with a large enough effect; inconclusive = small, poorly fitted or top-dose-only effect, or another doubt; inactive = no such curve, though single readings can be large; an effect the other way counts as inactive or inconclusive.

Assays:
[1] = test system: Zika virus NS2B-NS3 protease; assay: Primary screen GU AMC qHTS for Zika virus inhibitors (AID 1347154); also: nearly all actives have a fitted effect of over 70% in size
Outline: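 Unlinked Zika NS2B hydrophilic domain–NS3 protease complex at 25 nM in 10 mM Tris-HCl pH 8.0, 0.01% Tween 20, with an AMC peptide substrate. Fluorescence change (340/450 nm) over 15 min at room temperature, normalized to controls, fitted to 4-parameter Hill.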

[2] = Primary qHTS for small molecule stabilizers of the endoplasmic reticulum resident proteome: Secreted ER Calcium Modulated Protein (SERCaMP) assay (AID 1508630)
Outline: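 GLuc-SERCaMP-expressing SH-SY5Y cells, pretreated 16 h with compound, are challenged with thapsigargin to empty ER calcium stores; after 4 h, coelenterazine is added directly to the medium and luminescence is imaged.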

SMILES | Potency [1] | Potency [2] | activity change, negative = inhibition [1] | activity change, negative = inhibition [2]
CCC(=O)NC1CCc2cccc(OC)c2C1 (stereo unspecified) | inactive | inactive |  | 
CCCCCCCC/C=C\CCCCCCCC(=O)OC[C@@H](O)COP(=O)(O)O |  |  | 20.5% [at 6.83 µM] | -10.9% [at 3.88 µM]
Nc1nc2c(ncn2[C@@H]2O[C@H](COP(=O)(O)OP(=O)(O)O)[C@@H](O)[C@H]2O)c(=O)[nH]1 | inactive | inactive |  | 
